Records with an inconclusive call do not appear. Active and inactive are the calls of the source. The call rests on the fitted dose curve; in most records, active means well fitted cell-killing curve with a large enough effect; inconclusive means small, poorly fitted or top-dose-only effect, or effect the other way; inactive means flat fitted curve, though single readings scatter.
Tests used:
Experiment in all cases: Primary qHTS to identify gynecologic anti-cancer compounds using libraries of approved drugs and bioactive compounds (AID 1345084); further: nearly all actives have a fitted effect of over 55% in size
Settings in all cases: Gynecologic cancer cell panel viability, ATPlite luminescence, 48 h; series mostly up to 57.5 µM
[1] = system: OV90
Outline: (§1)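 ATP-based viability (ATPlite), 1,000 cells/well, 16 h pre-incubation, 48 h compound at 37 C, 5% CO2, 15 min RT before read.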

[2] = system: PA-1
Outline: as §1

[3] = system: SKOV3
Outline: as §1

[4] = system: Tov-21-G
Outline: as §1

[5] = system: Tov112D
Outline: as §1

Measured: Potency

O=C(/C=C/c1ccc(O)cc1)O[C@H]1[C@@H]2C=CO[C@@H](O[C@@H]3O[C@H](CO)[C@@H](O)[C@H](O)[C@H]3O)[C@@H]2[C@@]2(CO)O[C@@H]12
inactive: [1] | [2] | [3] | [4] | [5]

C=C1CCC2C(C)(C(=O)O)CC(O)CC2(C)C1CC/C(C)=C/C(=O)O (stereo not given)
inactive: [1] | [2] | [3] | [4] | [5]

O=C(O)c1n[nH]c2c1C[C@H]1C[C@@H]21
inactive: [1] | [2] | [3] | [4] | [5]

CC(/C=C/C1(O)C(C)CC(O)CC1(C)C)OC1OC(CO)C(O)C(O)C1O (stereo not given)
inactive: [1] | [2] | [3] | [4] | [5]

C=C1C(=O)O[C@H]2[C@H]1[C@@H](OC(=O)C(C)CO)C[C@@]1(C)[C@H](O)CCC(=O)[C@H]21 (stereo not given in full)
inactive: [1] | [2] | [3] | [4] | [5]

C=C1C[C@@]23CC[C@@H]4[C@](C)(C(=O)O)CCC[C@@]4(C)C2=CC[C@H]1C3
inactive: [1] | [2] | [3] | [4] | [5]

CC/C=C\C[C@H]1C(=O)C=C[C@@H]1CCCCCCCC(=O)O
inactive: [1] | [2] | [3] | [4] | [5]

CC[C@H](C)/C=C(C)/C=C/C(=O)Cc1cc(O)c(C)c(O)c1C=O
inactive: [1] | [2] | [3] | [4] | [5]

CC12CCC3C(C)(C)C(O)CCC3(C)C1Cc1c(oc(C(=O)O)cc1=O)O2 (stereo not given)
inactive: [1] | [2] | [3] | [4] | [5]

C[C@@H]1O[C@@H](O[C@H]2[C@H](OC(C#N)c3ccc(O)cc3)O[C@H](CO)[C@@H](O)[C@@H]2O)[C@H](O)[C@H](O)[C@H]1O (stereo not given in full)
inactive: [1] | [2] | [3] | [4] | [5]
